Results from PubChem BioAssay AID1159580 (chemical genetic matrix, 2015).
The campaign covered roughly 5,500 compounds. About 2,000 (36%) were called active. Another 18% or so got no clear call; they are omitted. Rule as the data show it: active = normalized growth mostly below about 0.91 (no sharp cut-off); inconclusive = no clear call, values can overlap the other calls; inactive = mostly above about 0.92. The list shows a part of the results.

Assay: chemical genetic growth profiling, strain panel (AID 1159580);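 also: tested at 20 µM; growth read once vehicle control cultures reached saturation at 30 °C; 1 = growth at the plate median or of vehicle wells; lower values mean less growth of the strain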
Conditions: S. cerevisiae deletion strains, growth OD
[1] = locus YAR019C, strain CDC15, hits give low values
[2] = locus YBL105C, strain PKC1, hits give low values
[3] = locus YBR135W, strain CKS1, hits give low values
[4] = locus YBR136W, strain MEC1, hits give low values
[5] = locus YBR160W, strain CDC28, hits give low values
[6] = locus YDL017W, strain CDC7, hits give low values
[7] = locus YDL028C, strain MPS1, hits give low values
[8] = locus YDL101C, strain DUN1, hits give low values
[9] = locus YDL108W, strain KIN28, hits give low values
[10] = locus YDL132W, strain cdc53, hits give low values
[11] = locus YDL214C, strain PRR2, hits give low values
[12] = locus YDR052C, strain DBF4, hits give low values
[13] = locus YDR054C, strain cdc34, hits give low values
[14] = locus YDR226W, strain ADK1, hits give low values
[15] = locus YDR477W, strain SNF1, hits give low values
[16] = locus YER123W, strain YCK3, hits give low values
[17] = locus YER133W, strain GLC7, hits give low values
[18] = locus YFL009W, strain cdc4, hits give low values
[19] = locus YFL029C, strain CAK1, hits give low values
[20] = locus YFR003C, strain YPI1, hits give low values
[21] = locus YFR019W, strain FAB1, hits give low values
[22] = locus YFR028C, strain CDC14, hits give low values
[23] = locus YGR040W, strain KSS1, hits give low values
[24] = locus YGR052W, strain FMP48, hits give low values
[25] = locus YGR092W, strain DBF2, hits give low values
[26] = locus YHR030C, strain SLT2, hits give low values
[27] = locus YHR079C, strain IRE1, hits give low values
[28] = locus YHR082C, strain KSP1, hits give low values
[29] = locus YHR205W, strain SCH9, hits give low values
[30] = locus YIL147C, strain SLN1, hits give low values
[31] = locus YJL095W, strain BCK1, hits give low values
[32] = locus YJL128C, strain PBS2, hits give low values
[33] = locus YJL157C, strain FAR1, hits give low values
[34] = locus YJR016C, strain ILV3, hits give low values
[35] = locus YJR066W, strain TOR1 (second series), hits give low values
[36] = locus YJR066W, strain TOR1, hits give low values
[37] = locus YKL048C, strain ELM1, hits give low values
[38] = locus YKL067W, strain YNK1, hits give low values
[39] = locus YKL101W, strain HSL1, hits give low values
[40] = locus YKL193C, strain SDS22, hits give low values
[41] = locus YKL203C, strain TOR2, hits give low values
[42] = locus YLR113W, strain HOG1, hits give low values
[43] = locus YLR133W, strain CKI1, hits give low values
[44] = locus YLR403W, strain SFP1, hits give low values
[45] = locus YML070W, strain DAK1, hits give low values
[46] = locus YMR001C, strain CDC5, hits give low values
[47] = locus YMR205C, strain PFK2 (second series), hits give low values
[48] = locus YMR277W, strain FCP1, hits give low values
[49] = locus YNL006W, strain LST8, hits give low values
[50] = locus YNL020C, strain ARK1, hits give low values
[51] = locus YNL161W, strain CBK1, hits give low values
[52] = locus YNL183C, strain NPR1, hits give low values
[53] = locus YNL207W, strain RIO2, hits give low values
[54] = locus YNL222W, strain SSU72, hits give low values
[55] = locus YNL307C, strain MCK1 (second series), hits give low values
[56] = locus YOL078W, strain AVO1, hits give low values
[57] = locus YOL136C, strain PFK27, hits give low values
[58] = locus YOR061W, strain CKA2, hits give low values
[59] = locus YOR119C, strain RIO1, hits give low values
[60] = locus YOR231W, strain MKK1, hits give low values
[61] = locus YOR329C, strain SCD5, hits give low values
[62] = locus YPL031C, strain PHO85, hits give low values
[63] = locus YPL153C, strain RAD53, hits give low values
[64] = locus YPL204W, strain HRR25, hits give low values
[65] = locus YPL209C, strain IPL1, hits give low values
[66] = locus YPL256C, strain CLN2, hits give low values
[67] = locus YPR025C, strain CCL1, hits give low values
[68] = locus YPR106W, strain ISR1, hits give low values
[69] = locus YPR111W, strain DBF20, hits give low values
[70] = strain NNK1, hits give low values
[71] = strain TSCII, hits give low values

Measured: normalized growth

O=C1Nc2ccccc2/C1=C\c1ccc(Cl)cc1
inactive: [1] 0.946 | [2] 0.943 | [3] 0.94 | [4] 0.941 | [5] 0.947 | [6] 0.945 | [7] 0.947 | [8] 0.967 | [9] 0.948 | [10] 0.94 | [11] 0.801 | [12] 0.954 | [13] 0.927 | [14] 0.937 | [15] 0.817 | [16] 0.8 | [17] 0.815 | [18] 0.942 | [19] 0.95 | [20] 0.942 | [21] 0.924 | [22] 0.941 | [23] 0.823 | [24] 0.779 | [25] 0.82 | [27] 0.776 | [28] 0.794 | [30] 0.944 | [31] 0.741 | [32] 0.852 | [33] 0.819 | [34] 0.946 | [35] 0.651 | [36] 0.781 | [37] 0.862 | [38] 0.867 | [39] 0.829 | [40] 0.942 | [41] 0.91 | [43] 0.818 | [44] 0.714 | [45] 0.81 | [46] 0.94 | [47] 0.825 | [48] 0.936 | [49] 0.956 | [50] 0.801 | [51] 0.948 | [52] 0.788 | [53] 0.947 | [54] 0.945 | [55] 0.844 | [56] 0.951 | [57] 0.833 | [58] 0.853 | [59] 0.9 | [60] 0.863 | [61] 0.949 | [62] 0.816 | [63] 0.836 | [64] 0.824 | [65] 0.943 | [67] 0.943 | [68] 0.926 | [69] 0.917 | [70] 0.92 | [71] 0.949
active: [26] 0.755 | [29] 0.519 | [42] 0.692 | [66] 0.742

O=C1Nc2ccccc2/C1=C/c1ccc(C(F)(F)F)cc1Cl
active: [26] 0.741 | [42] 0.78 | [66] 0.827
inactive: [1] 0.978 | [2] 0.965 | [3] 0.966 | [4] 0.982 | [5] 0.979 | [6] 0.972 | [7] 0.977 | [8] 0.983 | [9] 0.974 | [10] 0.982 | [11] 0.884 | [12] 0.979 | [13] 0.958 | [14] 0.961 | [15] 0.93 | [16] 0.939 | [17] 0.953 | [18] 0.976 | [19] 0.979 | [20] 0.973 | [21] 0.979 | [22] 0.974 | [23] 0.931 | [24] 0.896 | [25] 0.905 | [27] 0.883 | [28] 0.934 | [29] 0.84 | [30] 0.973 | [31] 0.918 | [32] 0.903 | [33] 0.958 | [34] 0.98 | [35] 0.955 | [36] 0.899 | [37] 0.958 | [38] 0.877 | [39] 0.891 | [40] 0.969 | [41] 0.995 | [43] 0.932 | [44] 0.952 | [45] 0.936 | [46] 0.968 | [47] 0.931 | [48] 0.963 | [49] 0.979 | [50] 0.916 | [51] 0.972 | [52] 0.881 | [53] 0.98 | [54] 0.968 | [55] 0.882 | [56] 0.966 | [57] 0.93 | [58] 0.929 | [59] 0.926 | [60] 0.914 | [61] 0.972 | [62] 0.932 | [63] 0.934 | [64] 0.916 | [65] 0.974 | [67] 0.97 | [68] 0.958 | [69] 0.936 | [70] 0.97 | [71] 0.963
